# ChEMBL document CHEMBL4888484, “Replenishing the malaria drug discovery pipeline: Screening and hit evaluation of the MMV Hit Generation Library 1 (HGL1) against asexual blood stage Plasmodium falciparum ,using a nano luciferase reporter read-out” (2022)
# The campaign covered roughly 4,800 compounds. About 420 (8.8%) showed an effect of 50% or more. Shown is part of a subset that was picked to be rich in strong results.
# Tested on: Plasmodium falciparum
# Test: Confirmatory screen in NF54 nanoGlo assay, in single point, at 2uM, 72h
# Assay type: functional, Erythrocyte
# Conditions: timepoint 72 hour
row,SMILES,% Inhibition [%]
1,Cn1c(-c2ccc(-c3ccccc3)cc2)cn2cc(-c3cccc(Br)c3)nc12,0
2,c1ccc(-c2cn[nH]c2N2CCNCC2)cc1,-7
3,Cc1ccc(S(=O)(=O)N2CC[C@H](CC(=O)NCc3ccccc3)C2)cc1C,-16
4,O=C(Nc1[nH]c(=O)ncc1F)c1coc(-c2ccccc2)n1,80
5,CC[N+](C)(CC)CCOc1cc(C)c2ccccc2n1,53
6,CCOC(=O)N(c1ccccc1)[C@H]1CC(=O)N(c2ccccc2)C1=O,1
7,COc1cc(CNCCN2CCOCC2)ccc1OCc1ccc(C)cc1,-1
8,Cc1cc(=O)[nH]c(-n2nc(C3CC3)cc2NC(=O)c2ccc(C(C)(C)C)cc2)n1,57
9,C[C@H]1CCCN(c2nc3ncn(CC(=O)Nc4ccccc4C(F)(F)F)c(=O)c3s2)C1,-15
10,COc1cccc(-c2cc3c(N4CC=C(c5ccccc5)CC4)nccn3n2)c1,-2
11,COc1ccc(OC)c(NC(=O)Cn2cnc3nc(N4CCOCC4)ncc3c2=O)c1,8
12,COc1ncccc1CNC(=O)[C@@H]1CCN(c2cc(C)cc(C)c2)C1=O,3
13,Clc1cc(CN2CC[C@@]3(CCCOC3)C2)ccc1OCCN1CCOCC1,0
14,COCCN(CC1CN(Cc2ccccn2)CC1c1cccc(F)c1)C(=O)COC (centres undefined),-3
15,CCn1cc(Cl)c(C(=O)N2CCN(C(=O)c3ccco3)CC2)n1,-11
16,O=C(Nc1onc2c1CCC2)c1ccc2ccccc2c1,45
17,c1cc(Cn2cnc3c2CCCC3)cs1,-15
18,Cc1cc(=O)[nH]c(N2CCCCCC2)n1,-2
19,O=c1cc2c(nn1Cc1ccccc1Cl)-c1ccccc1CC2,-8
20,CC(C)(C)OC(=O)N1CCC2(CC1)NN=C1C=C(N3CCN(c4ccccc4F)CC3)N=CN12,-8
21,CCCCC1NC(=O)N([C@@H]2CCC(=O)N[C@H]2c2ccccc2)C1=O (some centres undefined),2
22,Cc1cnc(-n2cnnc2)c(-c2ccc(S(C)(=O)=O)cc2)c1,-3
23,C#CCN1C(=O)N[C@@](CC)(C(C)C)C1=O,10
24,CC(C)(CC(=O)O)CC(=O)Nc1ccc(Cc2nnc3ccccn23)cc1,-4
25,Cc1cc2ncn([C@@H](C)c3nc(-c4cnccn4)cs3)c2cc1C,0
26,CC(=O)Nc1ccc(-c2cn3c4ccccc4ccc3[n+]2C)cc1,76
27,Cc1c(C2=NO[C@H]3C(=O)N(c4ccc5ccccc5c4)C(=O)[C@@H]23)cnn1C,0
28,C[C@H]1CCN(c2nc(-c3ccccn3)nc3c2CCC3)C1,91
29,Cc1nn(-c2ncc(C(F)(F)F)cc2Cl)c(=O)n1-c1cccc(F)c1,-4
